Source: PubChem BioAssay AID1578 (Sanford-Burnham Center for Chemical Genomics, 2009)
The whole screen tested about 290,000 compounds, of which about 3,000 (1%) were called active. The entries come from a sample that favours actives as a whole. A number with no mark means an inactive call. Cut-off read from the data, not from the text of the source: active = inhibition mostly above about 36% (no sharp cut-off); inactive = mostly below about 34%.

Experiment: inhibition of NOD1-driven NF-kB reporter – cell-based, luminescence, uHTS, primary screen (AID 1578);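 note: HEK-293T reporter cells stimulated with the NOD1 agonist gamma-tri-DAP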
Details: NOD1-driven NF-kB luciferase reporter cells, at 4 µM, active compounds read high

| SMILES | inhibition |
| --- | --- |
| O=C(Nc1cccc2[nH]ncc12)c1ccc(F)cc1 | -0.2% |
| O=C(O)CCCCCNC(=O)CCn1cnc2ccccc2c1=O | 21.1% |
| c1ccc(CNc2nc(-c3cccs3)nc3ccccc23)nc1 | -27.4% |
| O=C(c1ccc(CSc2ccc(Cl)cc2)cc1)N1CCCC1 | -3.6% |
| O=C(NC1=NCCS1)C1COc2ccccc2O1 (stereo unspecified) | 82.7% (active) |
| CN1C2CCC1/C(=C\c1ccccc1)C(=O)/C2=C\c1ccccc1 | 36.3% |
| Cc1ccc(S(=O)(=O)NCCNC(=O)c2ccccc2)cc1 | -16.6% |
| NC(=O)CCc1nc2cc(C(F)(F)F)ccc2n(Cc2ccccc2)c1=O | -13% |
| Cc1c(O)ccc2c(=O)c(Oc3ccccc3)coc12 | -2.7% |
| COCCCNC(=S)N1CCN(S(C)(=O)=O)CC1 | -18.9% |
| COc1ccc(N(CC(=O)NCc2ccco2)C(=O)CCC(=O)Nc2nccs2)c(OC)c1 | -20.5% |
| COCCCNC(=S)Nc1ccccc1C | -13.2% |
| Cc1cc(N2CCN(c3nc(-c4ccc([N+](=O)[O-])cc4)cs3)CC2)c2ccccc2n1 | 3.5% |
| Cc1ccc2nc(CNC(=O)C3CCC(=O)N(Cc4ccccc4F)C3)cn2c1 (stereo unspecified) | -21.3% |
| O=C(Nc1nc2cc3c(cc2s1)OCCO3)c1cccc(N2C(=O)CCC2=O)c1 | -14.7% |
| O=C(O)c1ccc(S(=O)(=O)N2CCC(Cc3ccccc3)CC2)cc1 | 2.5% |
| O=C(Nc1ccccc1-c1nnc(SCc2ccc(Cl)cc2)o1)c1ccccc1 | 5.6% |
| CC(C)(C)c1ccc(/C=N/Nc2cccc(C(=O)O)c2)cc1 | -13.1% |
| CC(NC(=O)/C(C#N)=C/c1ccco1)c1ccccc1 (stereo unspecified) | -8.1% |
| CCOC(=O)C1CCN(Cc2cc(C(C)(C)C)c(O)c(C(C)(C)C)c2)CC1 | 43.8% (active) |
| CC/C=C/C(=O)N1CC2(CC(c3cccc(NC(=O)CC(c4ccccc4)c4ccccc4)c3)=NO2)C[C@@H]1C(N)=O (stereo partly specified) | -0.2% |
| O=C(Cn1c(C(F)(F)F)nc2ccccc21)N1CCCC1 | -9.5% |
| Cc1c(C(C)C)c(=O)n(-c2ccc(S(=O)(=O)NC3CC3)cc2)n1C | -14.8% |
| C/C(=N\NC(=O)c1ccccc1O)c1cccs1 | 69.7% (active) |
| Nc1ccc2nc(SCc3ccccc3F)sc2c1 | -8.7% |
| O=C(O)CCN1C(=O)c2ccc(Oc3ccc([N+](=O)[O-])cc3)cc2C1=O | -1.1% |

| SMILES | inhibition |
| --- | --- |
| Cc1cccc(N2CCCn3c2nc2c3c(=O)n(CCN3CCOCC3)c(=O)n2C)c1 | 17.7% |
| COc1ccc(C2(O)CCN(C(=O)NC3CCCCC3)CC2)cc1 | -14.2% |
| Cc1ccccc1NC(=S)N1CCN(Cc2ccc3c(c2)OCO3)CC1 | -15.3% |
| CCOC(=O)N1CCN(S(=O)(=O)/C=C/c2ccccc2)CC1 | 9.2% |
| CCn1c(C)nc2cc(C(=O)NNC(=O)Nc3cccc(Cl)c3)ccc21 | -5.3% |
| CN(C)C(=O)CSc1cccc2cccnc12 | 85.5% |
| CCOC(=O)c1sc(N(Cc2ccccc2)C(=O)COC(=O)c2ccc(O)cc2)nc1C | 62.2% |
| Cc1ccc(CNC(=O)CCS(=O)(=O)Cc2ccc(C)cc2)cc1 | 15.8% |
| Cc1ccc(S(=O)(=O)CCC(=O)OCC(=O)c2c[nH]c3ccccc23)cc1 | 17.3% |
| CC1CCCCC1NC(=O)CCCn1c(=S)[nH]c2ccsc2c1=O (stereo unspecified) | -13.7% |
| CC12CN3CC(C)(CN(C1)C3c1ccc(F)cc1)C2 (stereo unspecified) | -30.5% |
| Cc1cc(O)c(C(=O)/C=C/c2ccc(C(C)C)cc2)c(=O)o1 | 5.9% |
| O=C(O)c1cccnc1SCC(=O)C12CC3CC(CC(C3)C1)C2 | -9.5% |
| Cc1[nH]c2ccccc2c1C(=O)C(=O)NCc1cccs1 | -20.5% |
| c1ccc2c(CCNc3ncnc4nc[nH]c34)cccc2c1 | 62% (active) |
| Nc1c(N2CCCC2)c2ccccc2oc1=O | -10.9% |
| O=C(CCN1C(=O)/C(=C/c2ccc(F)cc2)SC1=S)Nc1cc([N+](=O)[O-])ccc1O | -1.3% |
| Cc1nc2sc3c(NCc4ccco4)ncnc3c2c2c1COC(C)(C)C2 | 20.3% |
| CC(C)(C)c1cc(CN2CCN(CCO)CC2)cc(C(C)(C)C)c1O | 45.2% |
| CCC(CC)C(=O)N1c2ccc(F)cc2CCC1C (stereo unspecified) | 8% |
| Cc1ccccc1-n1c(=O)cc(NCc2ccc3c(c2)OCO3)[nH]c1=O | -1.9% |
| COC1(OC)C(/C=C/c2ccc(Cl)cc2)C(C#N)(C#N)C1(OC)OC (stereo unspecified) | 62.6% (active) |
| Cc1cc(=O)[nH]c(SC(C)C(=O)Nc2cccc3ccccc23)n1 (stereo unspecified) | -23.2% |
| CCOC(=O)N1CCN(C(=O)C2CCN(Cc3ccc(O)c(OCC)c3)CC2)CC1 | -15.5% |
| O=[N+]([O-])c1cc(S(=O)(=O)NCCN2CCOCC2)ccc1Sc1nnnn1-c1ccccc1 | 46.1% |
| CC1(C)CC(=O)C(C=NCC2CCNCC2)=C(O)C1 | -6.2% |

| SMILES | inhibition |
| --- | --- |
| COc1ccc(-c2nnc(SC(=O)N3c4ccccc4Sc4ccccc43)o2)cc1 | 65.2% (active) |
| CCOc1ccc(/C(O)=C2/C(=O)C(=O)N(c3ncccn3)C2c2ccc(Cl)cc2)cc1 (stereo unspecified) | -1% |
| COC(=O)c1cn(-c2ccccc2)nc1-c1ccc(OC)cc1 | 47.5% (active) |
| CC(=O)Nc1nnc(/C=C/c2cccc([N+](=O)[O-])c2)s1 | 46% |
| Cc1ccc(C(C)C)c(OCC(=O)Nc2cccc(S(=O)(=O)NC3=NCCCCC3)c2)c1 | 53.3% (active) |
| Nc1c(-c2ccccc2)c(CSc2nc3ccccc3[nH]2)nn1-c1cccc(Cl)c1 | 79.7% (active) |
| CCOC(=O)c1sc(NC(=O)c2cccc(S(=O)(=O)N3c4ccccc4CC3C)c2)cc1C (stereo unspecified) | 6.7% |
| CCCCNC(=O)c1cc2c(=O)n(CC)c3ccccc3c2s1 | -5.9% |
| Cc1[nH]c(-c2ccc(F)cc2)cc1C(=O)N1CCN(c2ccccc2)CC1 | -4.4% |
| COc1ccc(C(=O)NCc2nnc(SCC(=O)N3CCCC3)o2)cc1 | -25.5% |
| Cc1cc(C(=O)COC(=O)c2ccc(Br)o2)c(C)n1Cc1ccco1 | -24.2% |
| Cc1cc(C)n(C(=O)CNC(=O)c2ccccc2Br)n1 | -28.7% |
| CC(C)c1cc(C(=O)N/N=C/c2c[nH]c3ccccc23)n[nH]1 | -15.2% |
| COc1cc(OC)cc(C(=O)OC/C(O)=C(\C#N)c2nc3ccccc3[nH]2)c1 | -0.4% |
| Cc1ccc(OCCCn2cc(C#N)c3ccccc32)cc1 | 26.6% |
| O=C(O)c1cccc(CN2C(=O)S/C(=C/c3cccc([N+](=O)[O-])c3)C2=O)c1 | 1.5% |
| Nc1nc(-c2ccccc2)c(N=Nc2cccc3ccccc23)s1 | -6.2% |
| O=C(O)CCCNC(=O)c1cncc(O)c1 | 15.1% |
| Cc1nc2cc(NC(=O)Nc3cccc4ccccc34)ccc2n1C | -27.6% |
| C=CCn1c(NC(=O)c2ccccc2Cl)c(C#N)c2nc3ccccc3nc21 | 28.8% |
| CCNc1nc(NCC)n2c(SCC(=O)Nc3ccccc3[N+](=O)[O-])nnc2n1 | -16.6% |
| COc1ccc(C2C(C(=O)c3sc(C)nc3C)=C(O)C(=O)N2CCN(C)C)cc1 (stereo unspecified) | -18.4% |
| Cc1ccc(OS(=O)(=O)c2c(C)nn(C)c2Cl)c(C)c1 | -19.4% |
| Cc1ccc(/C=C/C(=O)Nc2nc3ccccc3[nH]2)cc1 | -16.1% |
| Cc1cc(OCC(=O)N2CCN(c3ccccc3)CC2)c2c(C)cc(=O)oc2c1 | -49.6% |
| Cc1ccc(/C=C2/SC(=Nc3ccc(F)cc3)NC2=O)s1 | -8.8% |

| SMILES | inhibition |
| --- | --- |
| COC(=O)/C(N=Nc1cccc(C(F)(F)F)c1)=C(\C)O | 1.3% |
| CC(=O)c1c(C)[nH]c(C(=O)Nc2nc(-c3ccc(Cl)cc3)cs2)c1C | 66.1% |
| Cc1cc(-c2ccc(C)c(S(=O)(=O)NCc3cccc(Br)c3)c2)on1 | -20.4% |
| COC(=O)c1cn(NC(=O)c2ccc([N+](=O)[O-])cc2Cl)c(=O)c2ccccc12 | -35.6% |
| CC(=O)OC[C@H]1O[C@@H](O/N=C(\C)CCN2CCCCc3nc(C)c(C)cc32)[C@H](OC(C)=O)[C@@H](OC(C)=O)[C@@H]1OC(C)=O | -2.5% |
| O=C(COC(=O)CCSc1ccccc1)Nc1ccc(F)cc1Cl | -14% |
| NNC(=O)CCN1CCN(C(c2ccccc2)c2ccccc2)CC1 | -18.4% |
| COCC(C)N1CCC(n2nccc2NC(=O)CCCc2ccccc2)CC1 (stereo unspecified) | -1.8% |
| CC(C)(C)OC(=O)Nc1ncnc2c1ncn2C1OC(CO)C2OC(C)(C)OC21 (stereo unspecified) | 1.4% |
| COc1ccc(NC(=O)c2cc([N+](=O)[O-])ccc2N2CCCC2)cc1 | -23.7% |
| CC(=O)C(=Cc1ccc(C(=O)O)cc1)C(C)=O | -17.7% |
| C#CCN1C(=O)C(O)(CC(=O)/C=C/C=C/c2ccccc2)c2ccccc21 (stereo unspecified) | 57% (active) |
| O=C(O)CSc1c2c(nc3cc(C(=O)NCCN4CCOCC4)ccc13)CCC2 | 91.8% (active) |
| COCCNC(=O)C(C)N1c2cccc3cccc(c23)S1(=O)=O (stereo unspecified) | -37.7% |
| Cc1cc(C)c(NC(=O)C(C)N2CCCCCC2)c(C)c1 (stereo unspecified) | 39.1% |
| Cc1ccc(-c2c[n+]3c(n2-c2ccccc2)CCC3)cc1 | 25.4% |
| c1ccc2c(c1)OCC(c1nn3c(Cn4nnc5ccccc54)nnc3s1)O2 (stereo unspecified) | -10.7% |
| O=S(=O)(Nc1ccc2cn[nH]c2c1)c1ccc(Cl)cc1 | -12.5% |
| COc1cc(/C=N/Nc2cccc3cccnc23)cc(OC)c1O | 50.8% (active) |
| COc1ccc(-c2c(NC(=O)c3ccco3)n(-c3ccccc3)nc(C)c2=O)cc1 | -7.7% |
| C/C(=N\NC(=O)c1nnn(-c2nonc2N)c1CN(C)c1ccccc1)c1cccs1 | -19.9% |
| O=C(/C(=N\Nc1ccccc1)Sc1nnnn1-c1ccccc1)c1ccccc1 | 93.1% (active) |
| Cc1cc(=O)oc2cc(NC(=O)c3ccccc3OC(F)F)ccc12 | -62.7% |
